# Results published in PubChem BioAssay (Tox21).
# Values joined by “and” are separate entries in the source; they are usually repeats but may differ in a detail not shown here. Equal entries are not always repeated. Active and inactive are the calls of the source. Entries that show only a call come without a potency. Unless noted, calls come from the whole dose curve; as a rule, active = well fitted curve in the direction sought with a large enough effect in the repeat runs; inconclusive = weak or mixed curves; inactive = no such curve, though single readings can be large; an effect the other way counts as inactive or inconclusive.
# Legend:
# [1] = qHTS assay to identify small molecule antagonists of the thyroid receptor (TR) signaling pathway - cell viability counter screen (AID 743064); note: nearly all actives have a fitted effect of over 50% in size; note: potency is the fitted concentration of half-maximal effect
# How it was run: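 GH3.TRE-Luc cells, 4 h pre-plating; cpd + T3 1 nM final; 37 °C 23.5 h; CellTiter-Fluor 30 min; fluorescence read.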
# [2] = tested on: thyroid hormone receptor (rat, GH3 cells); assay: qHTS assay to identify small molecule agonists of the thyroid receptor (TR) signaling pathway (AID 743066; calls by dose curve)
# [3] = qHTS assay to identify small molecule antagonists of the estrogen receptor alpha (ER-alpha) signaling pathway - cell viability counter screen (AID 743074; calls by dose curve;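 note: HEK293 cells carrying ER-alpha-UAS-bla reporter stimulated with 17beta-estradiol; nearly all actives have a fitted effect of over 45% in size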)
# [4] = qHTS assay to identify small molecule antagonists of the estrogen receptor alpha (ER-alpha) signaling pathway using the BG1 cell line - cell viability counter screen (AID 743081);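 note: compound given together with 17beta-estradiol as the ER stimulus; nearly all actives have a fitted effect of over 45% in size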; note: potency is the fitted concentration of half-maximal effect
# Aromatase (Homo sapiens) = Aromatase (Homo sapiens) (UniProt P11511); assay: qHTS assay to identify aromatase inhibitors (AID 743083); note: nearly all actives have a fitted effect of over 55% in size; note: potency is the fitted concentration of half-maximal effect
# [5] = qHTS assay to identify aromatase inhibitors - cell viability counter screen (AID 743084);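 note: cells stimulated with testosterone during compound exposure; nearly all actives have a fitted effect of over 55% in size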; note: potency is the fitted concentration of half-maximal effect
# [6] = qHTS assay to identify small molecule that activate the aryl hydrocarbon receptor (AhR) signaling pathway - cell viability counter screen (AID 743086); note: nearly all actives have a fitted effect of over 45% in size; note: potency is the fitted concentration of half-maximal effect
# How it was run: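 HepG2-AhR-luc (HG2L7.5c1) cells, 4000/well, were preincubated 5 h at 37C, exposed to compound in qHTS format for 24 hr at 37C, then given CellTiter-Fluor for 30 min; viability was read as fluorescence in the reporter wells.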
# [7] = biological target: Peroxisome proliferator-activated receptor gamma (Homo sapiens) (UniProt P37231); assay: qHTS assay to identify small molecule agonists of the peroxisome proliferator-activated receptor gamma (PPARg) signaling pathway (AID 743094; active = well fitted activation curve with a large enough effect in the signal ratio in the repeat runs, not every such curve was filed as active; inconclusive = weak or mixed curves, or effect the other way; inactive = no such curve, though single readings can be large or run the other way; the % refers to the signal ratio)
# How it was run: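 Quantitative HTS agonist mode: stable HEK293H line with UAS-beta-lactamase reporter under PPARg control, 17 h compound exposure at 37C, fluorescence after 1 h FRET substrate loading at room temperature.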
# [8] = qHTS assay to identify small molecule antagonists of the thyroid receptor (TR) signaling pathway (AID 743065); note: nearly all actives have a fitted effect of over 55% in size; note: potency is the fitted concentration of half-maximal effect
# How it was run: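 GH3.TRE-Luc rat pituitary cells carrying two TR response elements driving luciferase were plated for 4 h, given compound plus 1 nM T3 (final), and incubated 23.5 h at 37 C. ONE-Glo luminescence measured reporter inhibition; CellTiter-Fluor fluorescence tracked cytotoxicity.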
# [9] = biological target: Aryl hydrocarbon receptor (Homo sapiens) (UniProt P35869); assay: qHTS assay to identify small molecule that activate the aryl hydrocarbon receptor (AhR) signaling pathway (AID 743085); note: nearly all actives have a fitted effect of over 15% in size; note: potency is the fitted concentration of half-maximal effect;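 for activation: HG2L7.5c1 human HepG2 liver cells with stably integrated DRE-driven firefly reporter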
# How it was run: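 Luminescence read-out: ONE-Glo reagent, 30 min at room temperature, in HG2L7.5c1 HepG2 reporter cells treated 24 h at 37C. Viability was measured beforehand by CellTiter-Fluor fluorescence after 30 min at 37C.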
# [10] = qHTS assay for small molecule activators of the heat shock response signaling pathway - cell viability counter screen (AID 743209); note: nearly all actives have a fitted effect of over 50% in size; note: potency is the fitted concentration of half-maximal effect
# How it was run: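 First, HSE-bla HeLa cells were seeded at 1500 cells/well and kept overnight at 37 C. Next, compounds were pinned in and incubated 5 h. After the FRET substrate step, CellTiter-Glo was added and luminescence read 30 min later.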
# [11] = biological target: Peroxisome proliferator-activated receptor gamma (Homo sapiens) (UniProt P37231); assay: qHTS assay to identify small molecule antagonists of the peroxisome proliferator-activated receptor gamma (PPARg) signaling pathway (AID 743191; calls by dose curve; note: nearly all actives have a fitted effect of over 30% in size; note: potency is the fitted concentration of half-maximal effect)
# How it was run: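 GeneBLAzer PPARg UAS-bla HEK293H cells carrying a UAS-driven beta-lactamase reporter were plated at 3000 cells/well, preincubated 5 h at 37C, then given compound for 17 h at 37C; LiveBLAzer B/G FRET substrate was read after 1 h at room temperature.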
# [12] = qHTS assay for small molecule agonists of the antioxidant response element (ARE) signaling pathway (AID 743202; active = well fitted activation curve with a large enough effect in the signal ratio in the repeat runs, not every such curve was filed as active; inconclusive = weak or mixed curves, or effect the other way; inactive = no such curve, though single readings can be large or run the other way; the % refers to the signal ratio; note: potency is the fitted concentration of half-maximal effect)
# How it was run: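 Compounds delivered in DMSO to ARE-bla HepG2 cells (2,000 cells/well, pre-incubated 5 h) and left 16 h at 37 C. LiveBLAzer B/G FRET substrate then added for 2 h at RT before fluorescence reading.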
# [13] = qHTS assay for small molecule agonists of the antioxidant response element (ARE) signaling pathway - cell viability counter screen (AID 743203; calls by dose curve; note: nearly all actives have a fitted effect of over 55% in size; note: potency is the fitted concentration of half-maximal effect)
# How it was run: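 Seeded at 2,000 cells/well, ARE-bla HepG2 cells were incubated 5 hrs before compound addition. After 16 hrs of treatment at 37C with 5% CO2, CellTiter-Glo reagent was added and luminescence read 30 min later.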
# [14] = qHTS assay for small molecule activators of the heat shock response signaling pathway (AID 743210; active = well fitted activation curve with a large enough effect in the signal ratio in the repeat runs, with a control signal flat, not every such curve was filed as active; inconclusive = weak or mixed curves; the % refers to the signal ratio;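 note: HeLa cells with beta-lactamase reporter driven by heat shock elements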)
# How it was run: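 Reporter gene assay: HeLa cells stably bearing an HSE-bla construct, compound treatment 5 h at 37 C, LiveBLAzer substrate 2.5 h at RT, fluorescence intensity.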
# [15] = biological target: Estrogen receptor (Homo sapiens) (UniProt P03372); assay: qHTS assay to identify small molecule antagonists of the estrogen receptor alpha (ER-alpha) signaling pathway (AID 743069; active = well fitted curve in the direction sought with a large enough effect in the signal ratio in the repeat runs, not every such curve was filed as active; inconclusive = weak or mixed curves, or effect the other way; inactive = no such curve, though single readings can be large or run the other way; the % refers to the signal ratio; note: potency is the fitted concentration of half-maximal effect)
# How it was run: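 Estradiol-stimulated ER-alpha-UAS-bla HEK293 cells, 18 hr compound exposure at 37C. LiveBLAzer B/G substrate, 2 hr RT, fluorescence read.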
# [16] = biological target: Estrogen receptor (Homo sapiens) (UniProt P03372); assay: qHTS assay to identify small molecule agonists of the estrogen receptor alpha (ER-alpha) signaling pathway (AID 743075; calls by dose curve;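 note: HEK293 GripTite cells with ER-alpha and UAS-driven beta-lactamase reporter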; note: potency is the fitted concentration of half-maximal effect)
# [17] = qHTS assay to identify small molecule antagonists of the peroxisome proliferator-activated receptor gamma (PPARg) signaling pathway - cell viability counter screen (AID 743194); note: nearly all actives have a fitted effect of over 55% in size; note: potency is the fitted concentration of half-maximal effect
# How it was run: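 PPARg-UAS-bla HEK293H cells were plated, rested 5 h at 37 C, then treated with compounds plus rosiglitazone (50 nM final) for 17 h at 37 C; viability was then read by CellTiter-Glo luminescence after 30 min at room temperature.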
# [18] = qHTS assay to identify small molecule antagonists of the estrogen receptor alpha (ER-alpha) signaling pathway using the BG1 cell line (AID 743080; calls by dose curve;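 note: BG1 cells stimulated with 17beta-estradiol alongside compound; nearly all actives have a fitted effect of over 25% in size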; note: potency is the fitted concentration of half-maximal effect)
# How it was run: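 Luminescence from a 4×ERE-luciferase reporter in BG1-Luc-4E2 cells served as read-out. Cells, pre-cultured 5 days in stripped-serum phenol-red-free medium, were exposed to compound with 17beta-estradiol co-stimulation for 21.5 h at 37 C.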
# [19] = biological target: Estrogen receptor (Homo sapiens) (UniProt P03372); assay: qHTS assay to identify small molecule agonists of the estrogen receptor alpha (ER-alpha) signaling pathway using the BG1 cell line (AID 743079); conditions: BG1Luc4E2 cells, ERE-luciferase agonist, 22 h; activation: at 70.3 µM (top of the series); note: nearly all actives have a fitted effect of over 20% in size; note: potency is the fitted concentration of half-maximal effect
# Sequence of Peroxisome proliferator-activated receptor gamma (Homo sapiens) (P37231 whole entry, looked up): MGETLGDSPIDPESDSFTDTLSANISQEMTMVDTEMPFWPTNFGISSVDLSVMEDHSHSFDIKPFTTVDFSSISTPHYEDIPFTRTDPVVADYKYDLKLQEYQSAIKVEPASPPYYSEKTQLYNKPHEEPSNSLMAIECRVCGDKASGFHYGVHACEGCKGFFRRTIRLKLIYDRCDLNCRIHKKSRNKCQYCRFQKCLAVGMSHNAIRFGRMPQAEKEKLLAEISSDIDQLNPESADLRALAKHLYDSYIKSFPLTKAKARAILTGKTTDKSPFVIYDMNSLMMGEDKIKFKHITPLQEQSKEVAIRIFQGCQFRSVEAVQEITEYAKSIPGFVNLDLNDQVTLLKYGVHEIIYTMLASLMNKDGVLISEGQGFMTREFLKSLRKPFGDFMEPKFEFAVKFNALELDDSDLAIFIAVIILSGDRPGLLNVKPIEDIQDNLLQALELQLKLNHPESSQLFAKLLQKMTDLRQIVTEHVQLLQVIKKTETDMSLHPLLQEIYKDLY
# Sequence of Estrogen receptor (Homo sapiens) (P03372 whole entry, looked up): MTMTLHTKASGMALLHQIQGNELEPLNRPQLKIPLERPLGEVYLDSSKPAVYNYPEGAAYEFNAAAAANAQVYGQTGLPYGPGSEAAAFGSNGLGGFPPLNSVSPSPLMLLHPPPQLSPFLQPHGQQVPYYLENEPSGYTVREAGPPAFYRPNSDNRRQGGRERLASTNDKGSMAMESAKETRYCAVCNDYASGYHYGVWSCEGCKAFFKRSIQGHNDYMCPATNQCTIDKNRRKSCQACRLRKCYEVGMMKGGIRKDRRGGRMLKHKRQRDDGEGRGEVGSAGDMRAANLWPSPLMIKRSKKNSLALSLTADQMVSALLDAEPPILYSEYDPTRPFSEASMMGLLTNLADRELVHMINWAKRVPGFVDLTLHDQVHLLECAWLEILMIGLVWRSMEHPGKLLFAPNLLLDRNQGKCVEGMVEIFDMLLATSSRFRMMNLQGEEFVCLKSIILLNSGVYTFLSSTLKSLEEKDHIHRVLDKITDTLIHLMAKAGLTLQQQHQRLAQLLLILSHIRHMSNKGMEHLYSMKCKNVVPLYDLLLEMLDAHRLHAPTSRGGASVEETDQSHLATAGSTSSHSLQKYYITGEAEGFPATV
# Sequence of Aryl hydrocarbon receptor (Homo sapiens) (P35869 whole entry, looked up): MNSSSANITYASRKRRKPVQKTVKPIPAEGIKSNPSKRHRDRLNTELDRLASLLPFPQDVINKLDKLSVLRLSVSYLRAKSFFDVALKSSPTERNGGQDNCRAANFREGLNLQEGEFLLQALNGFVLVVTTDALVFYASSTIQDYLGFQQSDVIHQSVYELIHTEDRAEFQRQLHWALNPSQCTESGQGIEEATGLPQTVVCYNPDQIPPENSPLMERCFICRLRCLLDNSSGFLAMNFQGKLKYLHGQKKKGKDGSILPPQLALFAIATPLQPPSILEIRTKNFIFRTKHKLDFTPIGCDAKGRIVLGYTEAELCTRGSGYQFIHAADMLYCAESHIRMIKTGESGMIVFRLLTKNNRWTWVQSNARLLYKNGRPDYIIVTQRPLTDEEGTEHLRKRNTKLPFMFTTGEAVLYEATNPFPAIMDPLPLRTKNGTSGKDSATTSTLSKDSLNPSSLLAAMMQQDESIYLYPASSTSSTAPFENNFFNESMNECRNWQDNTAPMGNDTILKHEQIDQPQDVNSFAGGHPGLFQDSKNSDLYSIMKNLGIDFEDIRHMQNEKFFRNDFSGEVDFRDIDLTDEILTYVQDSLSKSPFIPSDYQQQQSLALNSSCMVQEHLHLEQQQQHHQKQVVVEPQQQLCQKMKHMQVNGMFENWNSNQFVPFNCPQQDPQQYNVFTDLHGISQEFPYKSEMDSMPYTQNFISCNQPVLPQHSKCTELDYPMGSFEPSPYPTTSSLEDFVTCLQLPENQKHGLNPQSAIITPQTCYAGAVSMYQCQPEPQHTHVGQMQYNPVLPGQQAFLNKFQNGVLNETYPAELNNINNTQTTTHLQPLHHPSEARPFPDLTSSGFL
# Sequence of Aromatase (Homo sapiens) (P11511 whole entry, looked up): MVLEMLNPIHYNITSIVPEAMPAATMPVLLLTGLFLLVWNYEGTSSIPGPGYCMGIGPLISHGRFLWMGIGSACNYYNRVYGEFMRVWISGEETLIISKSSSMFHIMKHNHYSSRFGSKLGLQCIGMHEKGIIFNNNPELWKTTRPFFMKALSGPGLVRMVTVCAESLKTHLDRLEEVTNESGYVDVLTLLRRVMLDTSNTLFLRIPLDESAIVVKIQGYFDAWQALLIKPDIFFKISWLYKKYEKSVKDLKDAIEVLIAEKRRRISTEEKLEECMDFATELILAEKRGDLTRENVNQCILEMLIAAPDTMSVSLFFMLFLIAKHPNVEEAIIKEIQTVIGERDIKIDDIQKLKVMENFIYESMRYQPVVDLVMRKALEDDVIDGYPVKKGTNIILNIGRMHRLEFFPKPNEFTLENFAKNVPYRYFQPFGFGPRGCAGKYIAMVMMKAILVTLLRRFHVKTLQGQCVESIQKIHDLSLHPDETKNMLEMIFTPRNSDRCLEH
SMILES,Potency [1],outcome [2],Potency [3],Potency [4],Potency (Aromatase (Homo sapiens)),Potency [5],Potency [6],Potency [7],Potency [8],Potency [9],Potency [10],Potency [11],Potency [12],Potency [13],Potency [14],Potency [15],Potency [16],Potency [17],Potency [18],Potency [19]
CCCCCC[C@@H](O)C/C=C\CCCCCCCC(=O)O,inactive,inactive,inactive,inactive,inactive,inactive,inactive,inactive,,,,,,,,,,,,
C[C@@H](O[C@H]1OCCN(Cc2n[nH]c(=O)[nH]2)[C@H]1c1ccc(F)cc1)c1cc(C(F)(F)F)cc(C(F)(F)F)c1,13.3 µM (active),,,inactive,29.8 µM (active),,,inactive,10.6 µM (active),inactive,29.8 µM (active),,,,,,,,,
CCC1NC(=O)c2cc(S(N)(=O)=O)c(Cl)cc2N1 (stereo unspecified),inactive,inactive,,inactive,inactive,,inactive,inactive,inactive,,,inactive,inactive,inactive,inactive,,,,,
O=C1c2ccccc2C(=O)c2c(O)c(O)cc(O)c21,54.5 µM (active),inactive,inactive,,inactive,27.3 µM (active),,inactive,,10.9 µM (active),inactive,,,inactive,inactive,inactive,inactive,inactive,,
CCOc1ccc(Cc2nccc3cc(OCC)c(OCC)cc23)cc1OCC,inactive,inactive,inactive,,inactive,inactive,inactive,inactive,,,inactive,,,inactive,inactive,,inactive,,11.4 µM (active),
O=C(O)c1cccc(-c2noc(-c3ccccc3F)n2)c1,,inactive,,inactive,inactive,inactive,inactive,,10.6 µM (active),,inactive,,,,,,,,,
FC(F)(F)c1ccccc1Cl,,inactive,inactive,inactive,inactive,inactive,inactive,inactive,inactive,inactive,inactive,inactive,inactive,inactive,inactive,inactive,inactive,inactive,inactive,inactive
C[C@H]1c2cccc(O)c2C(O)=C2C(=O)[C@]3(O)C(O)=C(C(N)=O)C(=O)[C@@H](N(C)C)[C@@H]3[C@@H](O)[C@@H]21,,inactive,inactive,inactive,inactive,inactive,inactive,inactive,inactive,inactive,inactive,,,inactive,,,inactive,inactive,inactive,inactive
Nc1nc2ccc([N+](=O)[O-])cc2s1,,inactive,,,inactive,,,inactive,48.6 µM (active),32.5 µM (active),,,9.69 µM (active),inactive,,,,,,
O=C(O)C[C@H](NC(=O)OCc1ccccc1)C(=O)O,inactive,,inactive,inactive,inactive,inactive,inactive,inactive,,inactive,,inactive,,,inactive,inactive,inactive,inactive,inactive,inactive
CC(=O)OCCN(CCOC(C)=O)c1ccc(N=Nc2ccc([N+](=O)[O-])cc2C#N)cc1,,inactive,inactive,,,27.3 µM (active),inactive,inactive,61.1 µM (active),,inactive,inactive,,inactive,inactive,,,inactive,,
CC(=O)Nc1cc(S(=O)(=O)O)cc2cc(S(=O)(=O)O)c(N=Nc3ccccc3)c(O)c12,,inactive,inactive,8.63 µM (active),inactive,24.3 µM (active),19.3 µM (active),inactive,inactive,,inactive,,inactive,inactive,inactive,inactive,inactive,,,
Oc1c(I)cc(I)c2cccnc12,inactive,,,inactive,inactive,inactive,inactive,inactive,,,inactive,18.8 µM (active),,inactive,inactive,6.01 µM [cytotoxic] (active),inactive,,,inactive
OC[C@H]1O[C@@H](n2cnc3c(=S)nc[nH]c32)[C@H](O)[C@@H]1O,,inactive,,inactive,inactive,inactive,inactive,,23.7 µM (active),inactive,inactive,,3.35 µM (active),2.66 µM (active),inactive,,inactive,3.76 µM (active),,inactive
Oc1ccc(Cl)c2cccnc12,7.5 µM (active),,inactive,inactive,3.35 µM (active),,inactive,inactive,,11.9 µM (active),inactive,,23.7 µM (active),inactive,,,inactive,,inactive,inactive
C=CC(=O)OCC1CC2CC1C1CCC(COC(=O)C=C)C21 (stereo unspecified),,inactive,,inactive,inactive,inactive,inactive,inactive,61.1 µM (active),,,,,inactive,,,,,,
CC(CN(C)C)C(C)(O)Cc1ccc(Cl)cc1 (stereo unspecified),,inactive,inactive,,inactive,inactive,inactive,inactive,inactive,inactive,inactive,inactive,inactive,inactive,,inactive,inactive,inactive,inactive,inactive

SMILES,Potency [1],outcome [2],Potency [3],Potency [4],Potency (Aromatase (Homo sapiens)),Potency [5],Potency [6],Potency [7],Potency [8],Potency [9],Potency [10],Potency [11],Potency [12],Potency [13],Potency [14],Potency [15],Potency [16],Potency [17],Potency [18],Potency [19]
O=C(CCc1ccc(O)cc1)c1c(O)cc(O)cc1O,55.7 µM (active),inactive,,inactive,,inactive,inactive,inactive,,inactive,inactive,,31.3 µM (active),,,,14.1 µM [inconclusive] (active),,inactive,4.96 µM (active)
C/C=C\C/C=C/CCCCCCCCOC(C)=O,,inactive,inactive,inactive,inactive,,inactive,,68.6 µM (active),inactive,inactive,,,inactive,,inactive,inactive,,inactive,inactive
CN1C(=O)c2ccccc2C1=O,,inactive,,,inactive,inactive,inactive,inactive,inactive,inactive,,,,inactive,,,,,,
c1ccc2sc(SN(C3CCCCC3)C3CCCCC3)nc2c1,,inactive,inactive,inactive,inactive,inactive,inactive,inactive,21.4 µM (active),,inactive,,30.3 µM (active),inactive,inactive,inactive,inactive,,inactive,inactive
Oc1cccc(O)c1O,,inactive,inactive,inactive,inactive,inactive,inactive,inactive,inactive,,inactive,inactive,inactive,inactive,inactive,,21.3 µM [inconclusive] (active) and 54.5 µM [inconclusive] (active),inactive,inactive,5.96 µM (active)
Cc1ccc(Cl)c(Nc2ccccc2C(=O)O)c1Cl,inactive,inactive,,inactive,inactive,inactive,inactive,,,inactive,,,inactive,inactive,inactive,,inactive,inactive,inactive,inactive
Oc1cccc(Nc2ccccc2)c1,inactive,inactive,,,inactive,inactive,inactive,,,inactive,inactive,,,inactive,inactive,,57.6 µM [activator] (active),inactive,,25.4 µM (active)
CN1CC(=O)N2[C@H](c3ccc4c(c3)OCO4)c3[nH]c4ccccc4c3C[C@@H]2C1=O,,inactive,,inactive,inactive,,,inactive,inactive,,inactive,inactive,inactive,inactive,,inactive,inactive,,,inactive
CCC(=O)OC,inactive,,inactive,inactive,inactive,inactive,inactive,inactive,,inactive,inactive,inactive,inactive,inactive,,inactive,inactive,inactive,inactive,inactive
CCCCCCCCC(CCCCCC)C(=O)O (stereo unspecified),inactive,inactive,inactive,inactive,,,inactive,,,inactive,17.4 µM (active),,inactive,,,,,38.9 µM (active),,
CC(C)=CC(=O)C=C(C)C,,inactive,inactive,inactive,inactive,inactive,inactive,inactive,inactive,inactive,inactive,,,inactive,inactive,inactive,inactive,inactive,inactive,inactive
Cc1ccccc1S,,inactive,inactive,inactive,inactive,inactive,inactive,inactive,inactive,inactive,,inactive,,inactive,,inactive,inactive,inactive,inactive,inactive
O=C=Nc1ccc(Cl)c(Cl)c1,,inactive,inactive,inactive,inactive,inactive,inactive,inactive,inactive,47.8 µM (active),inactive,,,inactive,inactive,,inactive,inactive,inactive,inactive
CCCCCCCCOc1ccc(C(=O)O)cc1,inactive,inactive,inactive,inactive,,inactive,inactive,,,inactive,,,,inactive,,,,inactive,,
C1COC1,,inactive,inactive,inactive,inactive,inactive,inactive,inactive,inactive,inactive,inactive,inactive,inactive,inactive,inactive,inactive,inactive,inactive,inactive,
COC(=O)CS,inactive,,inactive,inactive,inactive,inactive,inactive,inactive,,inactive,,,inactive,inactive,inactive,inactive,inactive,inactive,inactive,inactive
